# Screening data as filed in PubChem BioAssay.
# Most compounds without a hit are left out; they make up all but 3.1% or so of the library.
# Nrf2 block – Nrf2 pathway inhibition; Potency, µM (titrated, usually from 46 µM), for the others: top-dose activity change, negative = inhibition, actives largely listed as inhibitors; hit rate 2.1% among 360,000; A549 ARE-Fluc reporter, luciferase luminescence, 18-24 h; note: % is set by controls: 0 for no effect and ±100 for the full control effect; nearly all actives have a fitted effect of over 60% in size
#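 A549 ARE_Fluc cells (5000/well, 5% FBS OPTI-MEM) pre-incubated 2 h, then treated with compounds 18-24 h at 37C/5% CO2 in concentration-response. CellTiter-Fluor viability read first; BugLite luciferase luminescence after 15 min at room temperature gives Nrf2 activity.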
# A549 tox – A549 cytotoxicity, counter-screen for Nrf2 inhibitors. A549 ARE-Fluc cells, CellTiter-Fluor viability, 18-24 h. Potency, µM (doses to about 46 µM), without a hit: at the highest dose activity change, negative = cytotoxicity, actives largely listed as inhibitors. hit rate 0.16% among 390,000. AID 504648; note: % is set by controls: 0 for no effect and ±100 for the full control effect
#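 A549 ARE_Fluc cells in 5% FBS OPTI-MEM were exposed to compounds in concentration-response for 18-24 h at 37 deg C. Viability was read by CellTiter-Fluor fluorescence (Ex 405/Em 525) after 30 min, before the luciferase read.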
# TrxR1 substrate – substrates of rat thioredoxin reductase 1. hit rate 0.01% among 390,000. purified TrxR1 substrate turnover, NADPH consumption readout. O89049. Potency, µM (titrated, usually from 114 µM), without a hit: at the highest dose activity change, negative = substrate turnover; note: % is set by controls: 0 for no effect and ±100 for the full control effect; nearly all actives have a fitted effect of over 50% in size
#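 Rat TrxR1, dispensed at 90 nM, was prereduced with 400 uM NADPH (final) for 5 min at ~22 deg C, then incubated with compound 15 min before 400 uM selenite. A first-read NADPH fluorescence drop versus no-compound background flagged substrates.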
# TrxR1 inh – blocks rat thioredoxin reductase 1; hit rate 1% among 390,000; recombinant rTrxR1, NADPH fluorescence consumption, selenite substrate; O89049; AID 588453; Potency, µM (top dose mostly 114 µM), without a hit: at the highest dose activity change, negative = inhibition, hits mostly inhibitors; note: % is set by controls: 0 for no effect and ±100 for the full control effect; nearly all actives have a fitted effect of over 65% in size
#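 Rat TrxR1 (90 nM in the dispensed reagent) was pre-reduced with 400 uM NADPH for 5 min at room temperature, then incubated with compound for 15 min. After 400 uM selenite was added, NADPH fluorescence (Ex 340/Em 450 nm) was followed for 8 min.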
# IDH1 R132H inh – blocks human mutant IDH1 R132H enzyme; AID 602179; hit rate 0.093% among 390,000; Potency, µM (top dose mostly 76.6 µM), without a hit: at the highest dose activity change, negative = inhibition, most hits filed as inhibitors; IDH1-R132H enzyme, NADPH consumption, diaphorase/resazurin fluorescence; O75874; note: % is set by controls: 0 for no effect and ±100 for the full control effect; nearly all actives have a fitted effect of over 65% in size
# Target sequence (O75874 whole entry R132H, stated change not applied): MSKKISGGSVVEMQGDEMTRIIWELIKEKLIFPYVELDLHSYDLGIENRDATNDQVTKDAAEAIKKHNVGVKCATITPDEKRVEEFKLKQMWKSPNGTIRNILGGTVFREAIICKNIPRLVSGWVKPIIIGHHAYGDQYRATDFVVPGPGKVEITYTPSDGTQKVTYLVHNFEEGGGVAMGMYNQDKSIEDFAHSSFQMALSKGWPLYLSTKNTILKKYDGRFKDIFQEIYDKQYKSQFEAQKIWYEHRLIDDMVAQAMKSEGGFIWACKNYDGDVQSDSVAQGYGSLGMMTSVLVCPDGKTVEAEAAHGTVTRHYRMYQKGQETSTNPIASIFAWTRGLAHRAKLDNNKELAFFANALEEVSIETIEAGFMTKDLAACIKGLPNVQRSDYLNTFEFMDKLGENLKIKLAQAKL
#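 IDH1-R132H (0.5 ug/mL dispensed) in pH 7.5 Tris buffer was preincubated 30 min with compound, then given a substrate mix of 0.016 mM NADPH and 2 mM alpha-KG for 80 min at room temperature; remaining NADPH was read by diaphorase/resazurin fluorescence.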
# Mito fusion yeast – inhibitors of mitochondrial division or activators of mitochondrial fusion | S. cerevisiae fusion-defective mutant growth rescue, CellTiterGlo 48 h | Potency, µM (top dose mostly 46.1 µM), inactives show top-dose growth rescue (activation), hits mostly activators | hit rate 0.23% among 320,000 | AID 485298; note: % of control where 0% means no effect; nearly all actives have a fitted effect of over 45% in size
#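 Temperature-sensitive fusion-defective S. cerevisiae (e.g. fzo1-1, mgm1-5) were grown with compound in YPEG medium (3% ethanol, 3% glycerol) for 48 hours at 37C. Growth rescue was measured as viability by CellTiterGlo luminescence after 10 minutes at ambient.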
# Active calls of the source: *; u = inconclusive; x = not tested or not shown; [ ] = another dose, or the depositor's remark. Calls come from the whole dose curve; as a rule, active = well fitted curve in the direction sought with a large enough effect; inconclusive = small, poorly fitted or top-dose-only effect, or another doubt; inactive = no such curve, though single readings can be large; an effect the other way counts as inactive or inconclusive. Potency is the fitted concentration of half-maximal effect.
SMILES,Nrf2 block,A549 tox,TrxR1 substrate,TrxR1 inh,IDH1 R132H inh,Mito fusion yeast
Cc1cccc(NC(=O)CN2C(=O)c3cccnc3Oc3ccc(Cl)cc32)c1C,u,0%,0%,-10%,7%,x
CNc1nc(N/N=C/c2cc3c(cc2[N+](=O)[O-])OCO3)nc(Nc2ccccc2)n1,18µM*,u,-2%,-26%,4%,-4%
CCOc1ccccc1-c1nnc2n1N=C(c1cccc(OC)c1)CS2,11%,-2%,x,x,x,x
O=[N+]([O-])c1ccc(Nc2ccccc2)c2nonc12,-28%,u,-9%,-15%,-4%,-19%
COc1cc(CNC(=O)c2cnc3c(-c4cccc(C)c4)c(C)nn3c2C)cc(OC)c1OC,21µM*,0%,-1%[57.1 µM],7%[57.1 µM],-1%,x
Cc1c(C(=O)O)oc2ccc(S(=O)(=O)N3CCCC3)cc12,-7%,0%,3%,15%,5%,3%
O=C(Nc1nnc(-c2ccc(F)cc2)o1)c1ccc(S(=O)(=O)N2CCOCC2)cc1,9.2µM*,-19%,-9%,3%,-1%,2%
COc1ccc(C2Nc3ccccc3C(=O)N2Cc2ccc(-c3ccccc3)cc2)cc1COc1ccc(NC(C)=O)cc1 (centres undefined),2%,12%,x,x,x,x
Cc1cc(Cl)ccc1Nc1ncnc2onc(C)c12,1%,-3%,3%,10%,-3%,x
S=C(N/N=C/c1ccc2ncccc2c1)Nc1ccccc1,13µM*,3%,-1%[57.1 µM],6%[57.1 µM],36%,13%
O=C(CCCN1C(=O)/C(=C\c2cccs2)SC1=S)Nc1ccc(C(=O)O)cc1,-6%,7%,79µM*,-21%,-4%,-1%
O=C(Nc1ccccc1)C1=C(c2ccccc2)S(=O)(=O)CCS1(=O)=O,u,-1%,-1%,0.22µM*,8%,-4%
CCOC(=O)c1c(S(=O)(=O)NCC(=O)Nc2ccc(F)cc2C)c(C)n(C)c1C,x,1%,5%[57.1 µM],14%[57.1 µM],0%,x
O=S(=O)(c1cc(C(F)(F)F)ccc1Cl)N1CCCCCC1,-2%,-5%,1%,6%,-2%,-4%
CC(=O)n1cc(N(C(=O)CCl)c2ccc(Cl)cc2)c2ccccc21,u,u,-3%,0.71µM*,u,-18%
O=C(CCc1ccc(O)cc1)c1c(O)cc(O)cc1O,22%,-4%,5%[57.1 µM],10µM*,-4%[38.3 µM],u
N=c1c2c(ccn1-c1ccccc1)Oc1ccc3ccccc3c1C2c1ccccc1 (centres undefined),16µM*,u,x,x,x,x
CCn1c2ccccc2c2cc(NC(C)=O)ccc21,x,-1%,7%[57.1 µM],-4%[57.1 µM],2%,-2%
COc1ccc(-n2c(C)nn(C)c2=O)cc1,-2%,-19%,-3%,0%,-5%,0%
C=Cc1ccc(Cn2c(C(=O)O)c(CNCc3ccccc3)c3ccc(C)cc32)cc1,u,16µM*,-11%,1%,-8%,x
CCOC(=O)c1ccc(NC(=O)c2ccc(CN3CCc4ccccc4C3)cc2)cc1,23µM*,u,16%,16%[57.1 µM],9%,0%
O=C(c1ccccc1)C(I)(I)N1CCOCC1,x,x,12%[0.0914 µM],-9%,x,x
O=C(CSc1nc2c([nH]c3ccccc32)c(=O)n1-c1ccccc1)N1CCCc2ccccc21,x,6%,-1%[57.1 µM],8%[57.1 µM],-2%,x
CS(=O)(=O)Nc1ccccc1Oc1ccccc1,-7%,-5%,-12%,-9%,3%,-3%
COc1ccc(-c2cc(C(F)(F)F)n3nc(C(=O)N4CCCCC4)cc3n2)cc1,u,-4%,36%,5%,6%,-1%
CCc1c(C)c(C#N)c2nc3ccccc3n2c1NC,1%,1%,3%,-4%,2%,-35%
O=C1CCCC2=C1C(c1ccco1)Nc1ccc3ccccc3c12 (centres undefined),3%,-14%,27%,40µM*,10%,10%
COc1ccccc1NC(=S)N1CCc2cc(OC)c(OC)cc2C1,-12%,4%,-11%,-31%,-8%,-6%
